From PubChem BioAssay (Tox21)
Results filed as inconclusive are left out. Activity calls are given as the source filed them. Unless noted, calls come from the whole dose curve; as a rule, active = well fitted curve in the direction sought with a large enough effect in the repeat runs; inconclusive = weak or mixed curves; inactive = no such curve, though single readings can be large; an effect the other way counts as inactive or inconclusive.

Assays:
[1] = qHTS assay to identify aromatase inhibitors - cell viability counter screen (AID 743084);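 note: cells stimulated with testosterone during compound exposure; nearly all actives have a fitted effect of over 55% in size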
[2] = target: Aryl hydrocarbon receptor (Homo sapiens) (UniProt P35869); assay: qHTS assay to identify small molecule that activate the aryl hydrocarbon receptor (AhR) signaling pathway (AID 743085);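 note: HG2L7.5c1 human HepG2 liver cells with stably integrated DRE-driven firefly reporter; series mostly up to about 70 µM; nearly all actives have a fitted effect of over 15% in size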
In short: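 Stably transfected human liver carcinoma cells (HG2L7.5c1; 20 DRE-firefly luciferase) were incubated 5 h, dosed, and kept 24 h at 37C. Agonism was scored from increased luciferase luminescence.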

[3] = qHTS assay to identify small molecule that activate the aryl hydrocarbon receptor (AhR) signaling pathway - cell viability counter screen (AID 743086);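 note: HepG2 liver cells carrying the AhR DRE luciferase reporter; series mostly up to about 70 µM; nearly all actives have a fitted effect of over 45% in size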
In short: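 Cytotoxicity counter screen: CellTiter-Fluor signal (30 min, 37 C) in 4000 HepG2 cells/well carrying the DRE-luciferase reporter, following 24 h compound exposure at 37 C.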

[4] = target: Peroxisome proliferator-activated receptor gamma (Homo sapiens) (UniProt P37231); assay: qHTS assay to identify small molecule agonists of the peroxisome proliferator-activated receptor gamma (PPARg) signaling pathway (AID 743094; active = well fitted activation curve with a large enough effect in the signal ratio in the repeat runs, not every such curve was filed as active; the % refers to the signal ratio)
In short: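 Beta-lactamase FRET fluorescence was the read-out after a 1 h room-temperature substrate step, following 17 h compound treatment at 37C of HEK293H cells expressing a UAS-driven bla reporter responsive to PPARg.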

[5] = target: Peroxisome proliferator-activated receptor gamma (Homo sapiens) (UniProt P37231); assay: qHTS assay to identify small molecule antagonists of the peroxisome proliferator-activated receptor gamma (PPARg) signaling pathway (AID 743191; calls by dose curve; note: series mostly up to about 63 µM; nearly all actives have a fitted effect of over 30% in size)
In short: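 Beta-lactamase reporter under UAS control in HEK293H PPARg-bla cells; compound treatment 17 h at 37C. Read-out: fluorescence intensity after 1 h room-temperature incubation with LiveBLAzer B/G FRET substrate.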

[6] = qHTS assay to identify small molecule antagonists of the peroxisome proliferator-activated receptor gamma (PPARg) signaling pathway - cell viability counter screen (AID 743194); conditions: Potency: co-treated with 50 nM rosiglitazone; note: nearly all actives have a fitted effect of over 55% in size
In short: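 Viability was measured as CellTiter-Glo luminescence in GeneBLAzer PPARg UAS-bla HEK293H cells. These cells had been exposed 17 h at 37 C to compounds together with rosiglitazone at 50 nM final, with the beta-lactamase readout taken in the same wells.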

[7] = qHTS assay for small molecule agonists of the antioxidant response element (ARE) signaling pathway (AID 743202; active = well fitted activation curve with a large enough effect in the signal ratio in the repeat runs, not every such curve was filed as active; the % refers to the signal ratio)
In short: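 An ARE-responsive beta-lactamase gene stably integrated in HepG2 cells serves as reporter. After 5 h plating and 16 h compound incubation at 37 C, fluorescence of the B/G FRET substrate was measured.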

[8] = qHTS assay for small molecule agonists of the antioxidant response element (ARE) signaling pathway - cell viability counter screen (AID 743203; calls by dose curve; note: nearly all actives have a fitted effect of over 55% in size)
In short: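 HepG2 cells carrying ARE-driven beta-lactamase; 2,000 cells/well; 5 hrs plating; compound pinned from DMSO; 16 hrs 37C/5% CO2; CellTiter-Glo added; 30 min RT; luminescence.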

[9] = qHTS assay for small molecule activators of the heat shock response signaling pathway - cell viability counter screen (AID 743209); note: nearly all actives have a fitted effect of over 50% in size
In short: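 Luminescence from CellTiter-Glo, added after the beta-lactamase FRET read, gave the viability signal. Cells were HSE-bla HeLa treated with DMSO-dissolved compounds for 5 h at 37 C following overnight plating.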

[10] = qHTS assay for small molecule activators of the heat shock response signaling pathway (AID 743210; active = well fitted activation curve with a large enough effect in the signal ratio in the repeat runs, with a control signal flat, not every such curve was filed as active; the % refers to the signal ratio;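 note: HeLa cells with beta-lactamase reporter driven by heat shock elements; series mostly up to about 63 µM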)
In short: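 In HSE-bla HeLa cells, 5 h compound incubation (37 C) precedes addition of LiveBLAzer B/G substrate; after 2.5 h at room temperature, fluorescence intensity indicates reporter induction.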

[11] = qHTS assay to identify small molecule antagonists of the peroxisome proliferator-activated receptor delta (PPARd) signaling pathway - cell viability counter screen (AID 743213); note: nearly all actives have a fitted effect of over 50% in size
In short: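 In this counter screen, HEK293H cells carrying a UAS-beta-lactamase reporter are co-treated with test compounds and 300 nM L165041 (final) for 17 h at 37 C; cell viability is quantified by CellTiter-Glo luminescence.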

[12] = qHTS assay to identify small molecule agonists of the farnesoid-X-receptor (FXR) signaling pathway - cell viability counter screen (AID 743218); note: nearly all actives have a fitted effect of over 45% in size
In short: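 HEK 293T FXR-bla cells; 5 h pre-incubation, 16 h compound exposure at 37 C; LiveBLAzer substrate 2 h RT, then CellTiter-Glo 30 min RT, luminescence.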

[13] = qHTS assay to identify small molecule antagonists of the farnesoid-X-receptor (FXR) signaling pathway - cell viability counter screen (AID 743221; active = well fitted cell-killing curve with a large enough effect in the repeat runs, not every such curve was filed as active; note: nearly all actives have a fitted effect of over 50% in size)
In short: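 Here viability was scored by luminescence after CellTiter-Glo addition to wells already read for beta-lactamase. Prior treatment: compound plus CDCA (50 uM final), 16 h, 37 C, HEK 293T FXR-bla cells.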

[14] = target: Vitamin D3 receptor (Homo sapiens) (UniProt P11473); assay: qHTS assay to identify small molecule agonists of the vitamin D receptor (VDR) signaling pathway (AID 743222; calls by dose curve)
In short: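 VDR-bla cells, 2,000/well; 4 h preincubation 37C; cpd (DMSO) 16 h; LiveBLAzer B/G substrate 2 h RT; fluorescence intensity read.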

[15] = target: Vitamin D3 receptor (Homo sapiens) (UniProt P11473); assay: qHTS assay to identify small molecule antagonists of the vitamin D receptor (VDR) signaling pathway (AID 743223; active = well fitted inhibition curve with a large enough effect in the signal ratio in the repeat runs, not every such curve was filed as active; the % refers to the signal ratio)
In short: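 Inhibition of agonist-driven VDR signalling is scored in VDR-bla cells: 3 nM final 1alpha,25-dihydroxyvitamin D3 plus compound, 16 h at 37C, then beta-lactamase detection by FRET substrate fluorescence after 2 h.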

[16] = qHTS assay to identify small molecule agonists of the peroxisome proliferator-activated receptor delta (PPARd) signaling pathway - cell viability counter screen (AID 743211); note: nearly all actives have a fitted effect of over 55% in size
In short: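 In the same wells used for beta-lactamase reporter measurement, cytotoxicity is scored by CellTiter-Glo. HEK293H PPARd-bla cells receive compound for 17 h at 37C following a 5 h settling period.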

[17] = target: Peroxisome proliferator-activated receptor delta (Homo sapiens) (UniProt Q03181); assay: qHTS assay to identify small molecule agonists of the peroxisome proliferator-activated receptor delta (PPARd) signaling pathway (AID 743212; calls by dose curve)
In short: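 HEK293H UAS-bla reporter cells, human PPARd system; compounds delivered in DMSO after 5 h plating, then at 37 C. Beta-lactamase FRET read, 2 h RT substrate step.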

[18] = target: Peroxisome proliferator-activated receptor delta (Homo sapiens) (UniProt Q03181); assay: qHTS assay to identify small molecule antagonists of the peroxisome proliferator-activated receptor delta (PPARd) signaling pathway (AID 743215; active = well fitted inhibition curve with a large enough effect in the signal ratio in the repeat runs, not every such curve was filed as active; the % refers to the signal ratio;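 note: cells stimulated with agonist L165041 at 300 nM final during compound exposure; series mostly up to about 62 µM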)
In short: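 Read-out is beta-lactamase FRET fluorescence, measured 2 h after substrate addition at room temperature. Beforehand, UAS-bla HEK293H cells carrying the PPARd reporter were exposed to compounds with L165041 at 300 nM final for 17 h at 37 C.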

[19] = target: Bile acid receptor (Homo sapiens) (UniProt Q96RI1); assay: qHTS assay to identify small molecule antagonists of the farnesoid-X-receptor (FXR) signaling pathway (AID 743217; active = well fitted inhibition curve with a large enough effect in the signal ratio in the repeat runs, not every such curve was filed as active; the % refers to the signal ratio)
In short: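 HEK 293T FXR-UAS-bla, 5000 cells/well; compound + CDCA 50 uM final; 16 h, 37 °C; B/G FRET substrate 2 h RT; fluorescence.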

[20] = target: Bile acid receptor (Homo sapiens) (UniProt Q96RI1); assay: qHTS assay to identify small molecule agonists of the farnesoid-X-receptor (FXR) signaling pathway (AID 743220; active = well fitted activation curve with a large enough effect in the signal ratio in the repeat runs, not every such curve was filed as active; the % refers to the signal ratio)
In short: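 Beta-lactamase reporter under UAS control in GeneBLAzer FXR HEK 293T cells (5000/well) measured with LiveBLAzer FRET substrate after 2 h at room temperature. Compound exposure lasted 16 h at 37C.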
% is set by controls: 0 for no effect and ±100 for the full control effect.

Sequence of Peroxisome proliferator-activated receptor gamma (Homo sapiens) (P37231 whole entry, looked up): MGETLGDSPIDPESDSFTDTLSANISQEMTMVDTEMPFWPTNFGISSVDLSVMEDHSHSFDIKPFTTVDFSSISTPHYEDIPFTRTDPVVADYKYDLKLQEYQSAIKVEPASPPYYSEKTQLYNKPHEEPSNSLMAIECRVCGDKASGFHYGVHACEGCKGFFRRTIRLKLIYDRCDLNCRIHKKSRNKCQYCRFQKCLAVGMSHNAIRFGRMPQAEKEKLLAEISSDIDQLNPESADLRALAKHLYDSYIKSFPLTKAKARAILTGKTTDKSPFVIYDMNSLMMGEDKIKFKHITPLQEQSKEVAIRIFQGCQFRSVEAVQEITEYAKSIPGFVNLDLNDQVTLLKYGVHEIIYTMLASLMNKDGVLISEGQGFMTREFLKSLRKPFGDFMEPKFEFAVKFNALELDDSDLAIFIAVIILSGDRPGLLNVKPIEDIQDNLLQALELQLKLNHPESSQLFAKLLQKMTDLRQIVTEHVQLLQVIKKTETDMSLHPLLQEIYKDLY
Sequence of Bile acid receptor (Homo sapiens) (Q96RI1 whole entry, looked up): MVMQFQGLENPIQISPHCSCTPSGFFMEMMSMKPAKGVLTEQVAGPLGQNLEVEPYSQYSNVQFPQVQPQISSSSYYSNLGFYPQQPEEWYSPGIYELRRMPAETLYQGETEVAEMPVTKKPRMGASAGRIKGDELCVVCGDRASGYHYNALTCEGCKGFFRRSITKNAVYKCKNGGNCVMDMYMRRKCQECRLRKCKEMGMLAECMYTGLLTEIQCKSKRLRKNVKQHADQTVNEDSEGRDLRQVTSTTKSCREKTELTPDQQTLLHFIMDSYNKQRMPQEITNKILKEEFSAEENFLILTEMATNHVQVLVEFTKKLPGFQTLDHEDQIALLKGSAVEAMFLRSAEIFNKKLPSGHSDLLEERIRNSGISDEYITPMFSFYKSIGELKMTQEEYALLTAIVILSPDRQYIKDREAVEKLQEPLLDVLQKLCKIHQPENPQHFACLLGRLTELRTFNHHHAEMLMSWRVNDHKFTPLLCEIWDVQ
Sequence of Vitamin D3 receptor (Homo sapiens) (P11473 whole entry, looked up): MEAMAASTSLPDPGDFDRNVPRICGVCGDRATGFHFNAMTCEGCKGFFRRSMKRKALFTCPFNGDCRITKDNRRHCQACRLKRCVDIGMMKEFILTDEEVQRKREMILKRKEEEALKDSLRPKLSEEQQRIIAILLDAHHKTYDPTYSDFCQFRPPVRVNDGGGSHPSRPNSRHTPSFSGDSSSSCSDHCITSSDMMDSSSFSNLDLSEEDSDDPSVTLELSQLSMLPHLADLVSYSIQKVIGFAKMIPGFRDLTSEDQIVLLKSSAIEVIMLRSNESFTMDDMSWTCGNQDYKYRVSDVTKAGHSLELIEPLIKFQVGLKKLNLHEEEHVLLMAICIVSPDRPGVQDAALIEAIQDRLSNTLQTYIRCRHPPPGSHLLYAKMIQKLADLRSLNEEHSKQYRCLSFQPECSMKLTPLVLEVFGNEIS
Sequence of Aryl hydrocarbon receptor (Homo sapiens) (P35869 whole entry, looked up): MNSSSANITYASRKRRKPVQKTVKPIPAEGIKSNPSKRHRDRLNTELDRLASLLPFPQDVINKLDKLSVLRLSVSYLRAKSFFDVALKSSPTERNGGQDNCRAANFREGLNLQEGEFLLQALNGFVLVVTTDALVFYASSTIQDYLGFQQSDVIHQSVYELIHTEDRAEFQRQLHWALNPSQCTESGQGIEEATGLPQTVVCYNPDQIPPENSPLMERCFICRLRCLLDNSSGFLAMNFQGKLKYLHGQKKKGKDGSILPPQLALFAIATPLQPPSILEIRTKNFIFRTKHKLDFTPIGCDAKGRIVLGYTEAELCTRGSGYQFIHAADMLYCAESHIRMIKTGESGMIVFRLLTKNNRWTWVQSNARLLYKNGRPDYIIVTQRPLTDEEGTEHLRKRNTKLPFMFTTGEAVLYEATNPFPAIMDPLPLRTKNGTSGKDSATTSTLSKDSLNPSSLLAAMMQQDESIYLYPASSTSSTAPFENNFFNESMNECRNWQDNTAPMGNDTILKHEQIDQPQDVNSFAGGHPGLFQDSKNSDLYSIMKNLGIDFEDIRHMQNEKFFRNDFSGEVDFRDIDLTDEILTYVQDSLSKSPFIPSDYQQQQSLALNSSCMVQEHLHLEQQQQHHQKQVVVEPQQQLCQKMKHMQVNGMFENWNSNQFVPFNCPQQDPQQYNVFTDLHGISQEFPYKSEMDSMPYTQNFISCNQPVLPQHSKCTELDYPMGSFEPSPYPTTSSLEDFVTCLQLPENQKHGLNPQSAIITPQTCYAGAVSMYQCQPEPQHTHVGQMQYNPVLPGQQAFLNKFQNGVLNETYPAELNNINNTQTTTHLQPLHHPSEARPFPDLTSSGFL
Sequence of Peroxisome proliferator-activated receptor delta (Homo sapiens) (Q03181 whole entry, looked up): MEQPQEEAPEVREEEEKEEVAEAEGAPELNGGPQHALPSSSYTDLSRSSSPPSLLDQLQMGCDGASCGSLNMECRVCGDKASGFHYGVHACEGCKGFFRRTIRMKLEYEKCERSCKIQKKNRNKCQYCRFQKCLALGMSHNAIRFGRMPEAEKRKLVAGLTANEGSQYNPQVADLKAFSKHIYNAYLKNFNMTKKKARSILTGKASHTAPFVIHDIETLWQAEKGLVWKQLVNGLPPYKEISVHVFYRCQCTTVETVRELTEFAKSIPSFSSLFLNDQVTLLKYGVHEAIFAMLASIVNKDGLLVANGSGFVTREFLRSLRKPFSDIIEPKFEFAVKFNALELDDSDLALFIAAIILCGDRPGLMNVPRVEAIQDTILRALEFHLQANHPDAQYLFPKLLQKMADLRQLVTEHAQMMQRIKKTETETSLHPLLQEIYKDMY

CCOP(=O)(OCC)SCCSCC
inactive: Potency [1] | Potency [2] | Potency [3] | Potency [4] | Potency [5] | Potency [6] | Potency [7] | Potency [8] | Potency [9] | outcome [10] | Potency [11] | Potency [12] | Potency [13] | outcome [14] | outcome [15]

CCCCCCCCOC(=O)c1ccc(C(=O)OCCCCCCCC)c(C(=O)OCCCCCCCC)c1
inactive: Potency [1] | Potency [2] | Potency [3] | Potency [4] | Potency [5] | Potency [8] | Potency [9] | Potency [16] | outcome [17] | Potency [11] | Potency [18] | Potency [19] | Potency [12] | outcome [20]

C=CCOC(C)=O
inactive: Potency [1] | Potency [2] | Potency [3] | Potency [4] | Potency [6] | Potency [7] | Potency [8] | Potency [9] | outcome [10] | Potency [16] | Potency [11] | Potency [19] | Potency [12] | outcome [20] | Potency [13] | outcome [14] | outcome [15]

CNC(C)Cc1ccccc1OC (stereo not given)
inactive: Potency [1] | Potency [2] | Potency [3] | Potency [4] | Potency [6] | Potency [7] | Potency [8] | Potency [9] | outcome [10] | Potency [16] | outcome [17] | Potency [11] | Potency [18] | Potency [13] | outcome [14] | outcome [15]

CCCCN=C=O
inactive: Potency [1] | Potency [2] | Potency [3] | Potency [4] | Potency [5] | Potency [8] | Potency [9] | outcome [10] | outcome [17] | Potency [11] | Potency [18] | Potency [19] | Potency [12] | outcome [20] | Potency [13] | outcome [14] | outcome [15]

CCCCOC(=O)c1ccccc1C(=O)OCc1ccccc1
inactive: Potency [1] | Potency [2] | Potency [3] | Potency [4] | Potency [6] | Potency [7] | Potency [8] | Potency [9] | outcome [10] | Potency [16] | outcome [17] | Potency [13]

Nc1nc(=S)[nH][nH]1
inactive: Potency [1] | Potency [2] | Potency [3] | Potency [4] | Potency [6] | Potency [7] | Potency [8] | Potency [9] | outcome [10] | Potency [16] | outcome [17] | Potency [18] | Potency [12] | Potency [13] | outcome [14] | outcome [15]

NCC(CC(=O)O)c1ccc(Cl)cc1 (stereo not given)
inactive: Potency [1] | Potency [2] | Potency [3] | Potency [4] | activity change, negative = cytotoxicity [6] -16.4% [at 0.55 µM] | activation [7] -5.3% [at 0.756 µM] | viability change, negative = cytotoxic [8] 4.15% [at 0.756 µM] | activity change, negative = cytotoxicity [9] 1.94% [at 0.55 µM] | activation [10] -1.61% [at 0.55 µM] | activity change, negative = cytotoxicity [16] -0.324% [at 0.55 µM] | activation [17] 1.99% [at 0.55 µM] | viability change, negative = cytotoxic [11] -11.6% [at 0.575 µM] | ratio activity, negative = inhibition [18] -0.236% [at 0.575 µM] | viability change, negative = cytotoxic [12] 0.276% [at 0.55 µM] | activity change, negative = cytotoxicity [13] 3.53% [at 0.55 µM]

Cc1cc(=O)[nH]o1
inactive: Potency [1] | Potency [2] | Potency [3] | Potency [4] | Potency [6] | Potency [7] | Potency [8] | Potency [9] | outcome [10] | outcome [17] | Potency [11] | Potency [18] | Potency [13]
